# Data reported in PubChem BioAssay (NCI).
# This is part of a sample that, as a whole, favours compounds with a hit. Of some 83,000 tested, about 20% had one in any assay.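 Single-concentration screen, 48 h exposure, 96-well plates. Endpoint: percent growth. Below 10 = active.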 Active and inactive are the calls of the source.
# System: HL-60(TB) leukemia
# Test: NCI-60 one-dose screen, 48 h (100 = growth as untreated, 0 = no growth, -100 = all killed)
# Settings: 10 µM unless noted
row,Compound,growth
1,O=C(/C=C/c1ccccc1Cl)Nc1ncc(Cc2cc(Cl)ccc2Cl)s1,3.08% (active)
2,COC(=O)C(Cc1ccccc1)NS(=O)(=O)/N=C1\NC(=O)NC1=C(Cl)Cl (stereo unspecified),96.1% (inactive)
3,Cc1ccc(-c2nc(SCC(=O)c3ccccc3)nc(Nc3ccc(S(N)(=O)=O)cc3)c2C#N)cc1,95.9% (inactive)
4,COc1cc2nc(Cl)nc(Nc3cccc(C4=Nc5c(N)nc(N)nc5NC(c5ccc(Cl)cc5)C4)c3)c2cc1OC (stereo unspecified),-30.3% (active)
5,CS(=O)(=O)c1ccc(-c2nc3ccccn3c2/C=N/Nc2nc(-c3ccc(Cl)cc3)cs2)cc1,99.2% (inactive)
6,C[C@@H]1C[C@H]2C(=O)O[C@@H](C)C(NC(=O)[C@H](Cc3cc(F)cc(F)c3)NC(=O)Nc3ccc(C4CC4)cc3F)C(=O)N3CCC[C@H]3C(=O)N3CCCC[C@H]3C(=O)N[C@@H](CO)C(=O)N2C1 (stereo partly specified),11.5% (inactive)
